# Data published in PubChem BioAssay AID652175 (National Center for Advancing Translational Sciences (NCATS), 2013).
# Inconclusive results are not listed. Entries that show only a call come without a potency. Calls of active or inactive are those of the source. Calls follow the shape of the dose curve; as a rule, active = well fitted inhibition curve with a large enough effect; inconclusive = small, poorly fitted or top-dose-only effect; inactive = no such curve, though single readings can be large or run the other way.
# Experiment: qHTS Assay for Lipid Storage Modulators: S3 Assay against Probe and Analogs
# In short: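 Drosophila S3 cells, 5,000/well, dosed with compounds (0.46% DMSO final) and oleic acid to induce lipid droplets, 18-24 h at 25 °C. BODIPY 493/503 and Cell Tracker Red read by laser-scanning cytometry; % activity relative to 20 uM Triacsin C.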
row,Compound,Potency
1,CCOC(=O)C1CCN(C(=O)CNC(=O)Nc2ccccc2Cl)CC1,inactive
2,CCOC(=O)C1CCN(C(=O)C2(NC(=O)Nc3ccccc3Cl)CCCCC2)CC1,166 nM (active)
3,COc1cc(Nc2ncc(F)c(Nc3ccc4c(n3)NC(=O)C(C)(C)O4)n2)cc(OC)c1OC,inactive
4,CC(C)(C)OC(=O)NCCOCCOCCOc1ccc(-n2ncc3c2CCCC3NC(=O)c2ccccn2)cc1 (centres undefined),9.3 nM (active)
5,CCOc1ccc(CCNC(=O)c2cc3ccccc3n2Cc2cc(C)cc(C)n2)cc1OCC,16.6 nM (active)
6,CCOc1ccc(CCNC(=O)CN(C)C)cc1OCC,inactive
7,CCOC(=O)C1CCN(C(=O)C(C)(C)NC(=O)Nc2ccc(N)cc2)CC1,inactive
8,CCOC(=O)C1CCN(C(=O)C(C)(C)NC(=O)Nc2ccc(-c3ccccc3)cc2)CC1,inactive
9,CCOc1ccc(CCNC(=O)c2cc3sccc3n2Cc2ccncc2)cc1OCC,132 nM (active)
10,CCOC(=O)C1CCN(C(=O)C(C)(C)NC(=O)Nc2ccc(OC)c(Cl)c2)CC1,inactive
11,CCOc1ccc(CCNC(=O)c2cccs2)cc1OCC,inactive
12,O=C(NC1CCCc2c1cnn2-c1ccc(F)cc1F)c1ccsc1 (centres undefined),11.8 nM (active)
13,O=C(N[C@H]1CCCc2c1cnn2-c1ccc(F)cc1F)c1ccccn1,inactive
14,O=C(NC1CCCc2c1cnn2-c1ccc(F)cc1F)c1ccc(C(=O)c2ccccc2)cc1 (centres undefined),inactive
15,CC(NCc1ccc2c(c1)nc(NC(=O)c1ccc(-c3cn[nH]c3)s1)n2CC(C)(C)O)C(C)(C)C (centres undefined),inactive
16,O=C(NCCc1ccc(OCC(F)(F)F)c(OCC(F)(F)F)c1)c1cc2sccc2n1Cc1ccccc1,1320 nM (active)
17,O=C(NC1CCCc2c1cnn2-c1ccc(F)cc1F)c1cnon1 (centres undefined),inactive
18,O=C(Nc1cccc2c1cnn2-c1ccc(F)cc1)c1ccccn1,inactive
19,O=C(NC1CCCc2c1cnn2-c1ccc(F)cc1F)C1CC1 (centres undefined),inactive
20,CCOC(=O)C1CCN(C(=O)C(C)(C)NC(=O)Nc2cccc(C(=O)OC)c2)CC1,inactive
21,CC1=C(C(=O)NC2CCCc3c2cnn3-c2ccc(F)cc2F)OCCO1 (centres undefined),59 nM (active)
22,CCOc1ccc(CCNC(=O)c2ccc(N3N=C(C)CC3=O)cc2)cc1OCC,inactive
23,CCOc1ccc(CCNC(=O)c2cc3sccc3n2CCN2CCOCC2)cc1OCC,148 nM (active)
24,CCn1c(C(=O)NCCc2ccc(OC)cc2)cc2sccc21,inactive
25,CC(C)(C)OC(=O)NCCOCCOCCOc1cccc(-n2ncc3c2CCCC3NC(=O)c2ccccn2)c1 (centres undefined),18.7 nM (active)
26,CCOC(=O)C1CCN(C(=O)C(C)(C)NC(=O)Nc2ccc(C#N)cc2)CC1,inactive
27,Cc1ccc(NC(=O)c2ccc(CN3CCN(C)CC3)cc2)cc1Nc1nc(-c2cccnc2)cs1,inactive
28,Cn1c(=O)n(-c2ccc(C(C)(C)C#N)cc2)c2c3cc(-c4cnc5ccccc5c4)ccc3ncc21,1180 nM (active)
29,COc1ccc(-n2ncc3c2CCCC3NC(=O)c2ccccn2)cc1 (centres undefined),1.3 nM (active)
